{"source": "the supplement of paper PMC9023506", "note": "Structures can show the parent of a compound that is named as a salt."}
{"test_system": "Danio rerio larvae (5 dpf)", "test": "optomotor response to red moving lines, difference vs DMSO (percentage points (treated minus DMSO)); higher = more of the behaviour than the DMSO vehicle control", "details": "10 µM; exposure time: 3 h pre-incubation + 3 h imaging", "method": "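5-dpf wild-type zebrafish larvae were imaged in 96-well plates. They were treated with 190 Tocris FDA-approved drugs at 10 µM (1 µl/ml DMSO) for 3 h before and 3 h during imaging at 28.5 °C, 48 larvae per drug. Automated image analysis gave % time moving and optomotor responses. Values are drug group mean minus DMSO vehicle mean (n=844), in percentage points, for 10 behaviours.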"}
{"molecule": "C=CCN1C[C@H](C(=O)N(CCCN(C)C)C(=O)NCC)C[C@@H]2c3cccc4[nH]cc(c34)C[C@H]21", "note": "[Cabergoline]", "optomotor response to red moving lines": -3.05}
{"molecule": "C=C1C[C@@H]2[C@H](CC[C@]3(C)C(=O)CC[C@@H]23)[C@@]2(C)C=CC(=O)C=C12", "note": "[Exemestane]", "optomotor response to red moving lines": 6.78}
{"molecule": "COc1cc2c(cc1OC)C1CC(=O)C(CC(C)C)CN1CC2", "note": "(stereo unspecified) [Tetrabenazine]", "optomotor response to red moving lines": -1.77}
{"molecule": "CCN(C)C(=O)Oc1cccc([C@H](C)N(C)C)c1", "note": "[Rivastigmine tartrate]", "optomotor response to red moving lines": -8.95}
{"molecule": "CC(C)C[C@H]1C(=O)N2CCC[C@H]2[C@]2(O)O[C@](NC(=O)[C@@H]3C=C4c5cccc6[nH]c(Br)c(c56)C[C@H]4N(C)C3)(C(C)C)C(=O)N12", "note": "[Bromocriptine mesylate]", "optomotor response to red moving lines": -29}
{"molecule": "CC(O)(CS(=O)(=O)c1ccc(F)cc1)C(=O)Nc1ccc(C#N)c(C(F)(F)F)c1", "note": "(stereo unspecified) [Bicalutamide]", "optomotor response to red moving lines": -10.4}
{"molecule": "COc1ccc(C(CN(C)C)C2(O)CCCCC2)cc1", "note": "(stereo unspecified) [Venlafaxine hydrochloride]", "optomotor response to red moving lines": 18.8}
{"molecule": "O=c1[nH]c2ccccc2n1C1CCN(CCCC(c2ccc(F)cc2)c2ccc(F)cc2)CC1", "note": "[Pimozide]", "optomotor response to red moving lines": -0.227}
{"molecule": "N[C@@H]1C[C@H]1c1ccccc1", "note": "[Tranylcypromine hydrochloride]", "optomotor response to red moving lines": 12.9}
{"molecule": "CN1C[C@H](C(=O)N[C@]2(C)O[C@@]3(O)[C@@H]4CCCN4C(=O)[C@H](Cc4ccccc4)N3C2=O)C[C@@H]2c3cccc4[nH]cc(c34)C[C@H]21", "note": "[Dihydroergotamine mesylate]", "optomotor response to red moving lines": 11.5}
{"molecule": "CC[C@@H](C(N)=O)N1CCCC1=O", "note": "[Levetiracetam]", "optomotor response to red moving lines": 0.251}
